Results published in PubChem BioAssay AID1159580 (chemical genetic matrix, 2015).
Where “and” joins values, the source holds several entries; their conditions need not be identical. Identical values can stand only once. The whole screen tested about 5,500 compounds, of which about 2,000 (36%) were called active. Inconclusive results (about 18%) are left out. The list shows a part of the results. Unmarked numbers belong to inactive results. No stated cut-off is given here; in the data, active means normalized growth mostly below about 0.91 (no sharp cut-off); inconclusive means no clear call, values can overlap the other calls; inactive means mostly above about 0.92.

Assay: chemical genetic growth profiling, strain panel (AID 1159580);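 further: tested at 20 µM; growth read once vehicle control cultures reached saturation at 30 °C; 1 = growth at the plate median or of vehicle wells; lower values mean less growth of the strain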
Conditions: S. cerevisiae deletion strains, growth OD
[1] = locus YAL013W, strain DEP1, hits give low values
[2] = locus YBR229C, strain ROT2, hits give low values
[3] = locus YDL101C, strain DUN1, hits give low values
[4] = locus YDL134C, strain PPH21, hits give low values
[5] = locus YDR150W, strain NUM1, hits give low values
[6] = locus YEL061C, strain CIN8, hits give low values
[7] = locus YGR078C, strain PAC10, hits give low values
[8] = locus YHR030C, strain SLT2, hits give low values
[9] = locus YHR087W, strain rtc3, hits give low values
[10] = locus YJR043C, strain POL32, hits give low values
[11] = locus YJR075W, strain HOC1, hits give low values
[12] = locus YLR039C, strain RIC1, hits give low values
[13] = locus YLR058C, strain SHM2 (second series), hits give low values
[14] = locus YLR085C, strain ARP6, hits give low values
[15] = locus YLR262C, strain YPT6, hits give low values
[16] = locus YML094W, strain GIM5, hits give low values
[17] = locus YMR219W, strain ESC1, hits give low values
[18] = locus YNL128W, strain TEP1, hits give low values
[19] = locus YNL153C, strain GIM3, hits give low values
[20] = locus YNL298W, strain CLA4 (second series), hits give low values
[21] = locus YNL322C, strain KRE1, hits give low values
[22] = locus YNR030W, strain Alg12, hits give low values
[23] = locus YPL055C, strain LGE1, hits give low values
[24] = locus YPL241C, strain CIN2, hits give low values
[25] = locus YPR135W, strain CTF4, hits give low values

Cc1cc(Oc2c([N+](=O)[O-])cc(C(F)(F)F)cc2[N+](=O)[O-])c2c(Cl)ccc(C)c2n1
normalized growth [1]: 0.667 (active) | normalized growth [2]: 0.883 (active) | normalized growth (locus YCL061C, strain MRC1, hits give low values): 0.948 | normalized growth [3]: 0.987 | normalized growth [4]: 0.887 (active) | normalized growth [5]: 0.851 | normalized growth [6]: 0.788 (active) | normalized growth (locus YGR052W, strain FMP48, hits give low values): 0.173 (active) | normalized growth [7]: 0.913 (active) | normalized growth [8]: 0.271 (active) and 0.16 (active) | normalized growth (locus YHR079C, strain IRE1, hits give low values): 0.231 (active) | normalized growth (locus YHR082C, strain KSP1, hits give low values): 0.27 (active) | normalized growth [9]: 0.834 (active) | normalized growth (locus YJL095W, strain BCK1, hits give low values): 0.363 (active) | normalized growth [10]: 0.905 (active) | normalized growth (locus YJR066W, strain TOR1, hits give low values): 0.29 (active) | normalized growth [11]: 0.89 (active) | normalized growth (locus YKL171W, strain NNK1, hits give low values): 0.534 (active) | normalized growth (locus YKL190W, strain CNB1, hits give low values): 0.458 (active) | normalized growth (locus YKL203C, strain TOR2, hits give low values): 0.459 (active) | normalized growth [12]: 0.498 (active) | normalized growth [13]: 0.951 | normalized growth [14]: 0.372 (active) | normalized growth (locus YLR113W, strain HOG1, hits give low values): 0.655 | normalized growth [15]: 0.547 (active) | normalized growth [16]: 0.805 (active) | normalized growth [17]: 0.905 (active) | normalized growth [18]: 0.957 | normalized growth [19]: 0.976 | normalized growth (locus YNL183C, strain NPR1, hits give low values): 0.143 (active) | normalized growth (locus YNL207W, strain RIO2, hits give low values): 0.546 (active) | normalized growth [20]: 0.668 (active) | normalized growth [21]: 0.948 | normalized growth [22]: 0.623 (active) | normalized growth (locus YOR119C, strain RIO1, hits give low values): 0.479 (active) | normalized growth (locus YOR231W, strain MKK1, hits give low values): 0.418 (active) | normalized growth [23]: 0.44 (active) | normalized growth [24]: 0.762 (active) | normalized growth (locus YPL256C, strain CLN2, hits give low values): 0.348 (active) | normalized growth [25]: 0.451 (active)

O=[N+]([O-])c1cc(C(F)(F)F)ccc1Oc1cc(C(F)(F)F)cc(C(F)(F)F)c1
normalized growth [1]: 1.03 | normalized growth [2]: 1 | normalized growth [3]: 1.04 | normalized growth [4]: 0.982 | normalized growth [5]: 1.02 | normalized growth [6]: 1.03 | normalized growth [7]: 1.01 | normalized growth [8]: 1.03 | normalized growth [9]: 1.02 | normalized growth [10]: 0.996 | normalized growth [11]: 1.01 | normalized growth [12]: 1.02 | normalized growth [13]: 0.982 | normalized growth [14]: 1.01 | normalized growth [15]: 0.992 | normalized growth [16]: 1.12 | normalized growth [17]: 0.99 | normalized growth (locus YMR263W, strain SAP30, hits give low values): 0.993 | normalized growth (locus YMR307W, strain GAS1, hits give low values): 1.12 | normalized growth [18]: 0.97 | normalized growth [19]: 1.03 | normalized growth [20]: 1.01 | normalized growth [21]: 1 | normalized growth [22]: 1.05 | normalized growth [23]: 1.09 | normalized growth [24]: 1.07 | normalized growth [25]: 1.12
